Reference: PubChem BioAssay
The source made the active and inactive calls.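 How the source made its calls: active means GFP response below 50% of the DMSO control; inconclusive means fewer than 70 events counted for a yeast strain; inactive means the rest.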

Test: RPL19A-GFP modulators, yeast TOR pathway, confirmation, cell-based, S. cerevisiae, flow cytometry, cherry picks, mother/daughter gates (AID 2270)
Settings: S. cerevisiae RPL19A-GFP strain, 3 h, at 10 µM, hits give low values, 100 = same GFP as DMSO wells

GFP response vs DMSO, inactive:
CCCC(=O)Nc1ccc(C(=O)/C=C/c2ccc(SC)cc2)cc1 99.5%
Cc1cccc(CS(=O)(=O)c2ncc(Cl)c(C(=O)NCc3ccc4c(c3)OCO4)n2)c1 99.7%
Cc1nnc(NC(=O)c2ccc(S(=O)(=O)N(C)Cc3ccccc3)cc2)o1 98.4%
Clc1cnc(N/N=C/c2cccs2)c(Cl)c1 105%
CC1CCCN(CCCNC(=O)C2CCN(S(=O)(=O)N3CCC4(CC3)OCCO4)CC2)C1 (stereo unspecified) 96.4%
Clc1ccc(OCCn2cnc3ccccc32)c(Cl)c1 87.5%
O=C(O)c1ccn2c(C(=O)c3ccccc3)c(-c3ccccc3)cc2c1 91.1%
CC(=O)Oc1ccc(N2C(=O)C3C4C=CC(CO)(O4)C3C2=O)cc1 (stereo unspecified) 103%
COc1ccc(/C=C/C(=O)c2ccc(Cl)cc2)c(OC)c1 97.6%
O=C(CN1C(=O)c2cccc3cccc(c23)C1=O)N1CCCCCC1 102%
COC(=O)c1ccc(CS(=O)(=O)c2ccc(F)cc2)o1 97.8%
O=C(c1cccc(COCC(F)(F)C(F)F)c1)N1CCN(c2ccccc2)CC1 101%
COc1ccccc1N=Cc1nc(-c2ccccc2)oc1OC(C)=O 98.2%
CNC(=O)c1c(O)c2cccc3c2n(c1=O)CC3 102%
O=[N+]([O-])c1cc(S(=O)(=O)C(F)(F)F)ccc1Sc1nc2ccccc2s1 95.6%
CN(C)c1ccc(/C=C/c2cc[n+](C)cc2)cc1 111%
